Inconclusive results are not listed. Values without a mark were called inactive. The source made the active and inactive calls. The call rests on the fitted dose curve; in most records, active means well fitted inhibition curve with a large enough effect; inconclusive means small, poorly fitted or top-dose-only effect; inactive means flat fitted curve, though single readings scatter.
test system: DFO2036; experiment: qHTS profiling for inhibitors of Plasmodium falciparum proliferation (AID 504749); further: nearly all actives have a fitted effect of over 60% in size;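 on activity, negative = inhibition: 0% = DMSO vehicle and full inhibition = artemisinin control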; details: P. falciparum in erythrocytes, SYBR Green DNA, 72 h; series mostly up to 28.7 µM; activity, negative = inhibition: at the top concentration
Source text: NIH National Institute of Allergy and Infectious Diseases [NIAID] NIH Chemical Genomics Center [NCGC] MLPCN Grant: None Assay Provider: Xinzhuan Su, NIAID NCGC Assay Overview: Plasmodium falciparum is a virulent malarial parasite that kills 1-2 million people worldwide each year. Transmitted by mosquitoes, the sporozoite form of the parasite enters the blood stream to infect hepatocytes, where they become merozoites that infect red blood cells (erythrocytes). Within erythrocytes, merozoites begin a […] cycle of growth and division, after which the parasite is released to infect new red blood cells. Gametocytes, which form within erythrocytes as well, circulate in the bloodstream and are ingested by the mosquito, thereby completing the life cycle. To profile malarial isolates for differential chemical responses and to identify inhibitors of malarial growth, an assay that measures P. falciparum growth and replication within erythrocytes was employed. This assay uses a DNA binding fluorescent dye (SYBR Green) to detect parasite DNA following cell lysis. Because mature erythrocytes lack DNA, only Plasmodium-derived DNA is detected.
NCGC Assay Protocol Summary: The SYBR Green viability assay was adapted from a method described previously (Plouffe et al., 2008). For screening 3 ul culture medium was dispensed into 1536 well black clear bottom plates (Aurora Biotechnologies) using a Multidrop Combi (Thermo Fisher Scientific Inc.), 23 nL compounds in DMSO were added by a pin tool (Kalypsys), and 5 ul of erythrocytes infected with P. falciparum (0.3% parasitemia, 2.5% hematocrit final concentration) were added. The plates were incubated at 37 C in a humidified incubator in 5% CO2 for 72 h, and 2 ul lysis buffer (20 mM Tris HCl, 10 mM EDTA, 0.16% saponin, 1.6% triton X, 10X SYBR Green I supplied as 10,000X […] by Invitrogen) was added to each well. The plates were mixed for 25 sec with gentle shaking and incubated overnight at room temperature in the dark. The following morning, fluorescence intensity at 485(14) nm excitation and 535(25) nm emission wavelengths was measured on an EnVision (Perkin Elmer) plate reader. Plate reads were normalized relative to the control inhibitor (0.29 uM artemisinin) and vehicle (DMSO) wells present on each plate and then corrected by an algorithm using vehicle-only control plates at the beginning and end of the compound plate stack.
Potency means the concentration at half of the fitted maximal effect.

| SMILES | activity, negative = inhibition | Potency |
| --- | --- | --- |
| COc1cc(C(=O)NS(=O)(=O)c2ccccc2C)ccc1Cc1cn(C)c2ccc(NC(=O)OC3CCCC3)cc12 | -6.72% | – |
| COC(=O)C1=C(C)NC(C)=C(C(=O)OCCN2CCN(C(c3ccccc3)c3ccccc3)CC2)C1c1cccc([N+](=O)[O-])c1 (stereo not given) | – | 1.78 µM (active) |
| CC1(C)O[C@@H]2C[C@@H]3[C@H]4C[C@@H](F)C5=CC(=O)C=C[C@]5(C)[C@@]4(F)[C@@H](O)C[C@]3(C)[C@]2(C(=O)CO)O1 | 10.2% | – |
| CCC1=C[C@@H]2CN(C1)Cc1c([nH]c3ccccc13)[C@@](C(=O)OC)(c1cc3c(cc1OC)N(C)[C@@H]1[C@@](O)(C(=O)OC)[C@H](OC(C)=O)[C@]4(CC)C=CCN5CC[C@]31[C@@H]54)C2 | – | 2.51 µM (active) |
| COC(=O)C[C@](O)(CCCC(C)(C)O)C(=O)O[C@@H]1C(OC)=C[C@]23CCCN2CCc2cc4c(cc2[C@H]13)OCO4 | – | 0.0224 µM (active) |
| Nc1ccc(S(=O)(=O)Nc2ncccn2)cc1 | 4.3% [at 12.8 µM] | – |
| O=c1[nH]c(=O)n(C2CCCO2)cc1F (stereo not given) | 1.58% | – |
| CC[C@H]1CN2CCc3cc(OC)c(OC)cc3[C@H]2C[C@@H]1C[C@@H]1NCCc2cc(OC)c(OC)cc21 | – | 0.316 µM (active) |
| Nc1ccn([C@@H]2CS[C@H](CO)O2)c(=O)n1 | – | inactive |
| COc1c(N2C[C@@H]3CCCN[C@H]3C2)c(F)cc2c(=O)c(C(=O)O)cn(C3CC3)c12 | -29.5% | – |
| C[C@H]1C[C@@H]2[C@@H]([C@@H](O)C[C@@]3(C)[C@H]2CC[C@]3(O)C(=O)CO)[C@@]2(C)C=CC(=O)C=C12 | 4.95% [at 12.8 µM] | – |
| Nc1ccn([C@@H]2O[C@H](CO)[C@H](O)C2(F)F)c(=O)n1 | – | 0.282 µM (active) |
| CN1c2cc(O)c(N=NC(N)=O)cc2CC1S(=O)(=O)O (stereo not given) | -4.45% | – |
| O=C(O)CO.[NH2-].[NH2-].[Pt+2] | 13.8% | – |
| CC=CC1=C(C(=O)O)N2C(=O)[C@H](NC(=O)[C@H](N)c3ccc(O)cc3)[C@@H]2SC1 | -2.78% | – |

— PubChem BioAssay (NCATS)
